Source: PubChem
FBW7 activator = activators of human E3 ligase FBW7; Q969H0; normalized activity (activation), % at 26.1 µM; actives 0.13% (n = 650,000); AlphaScreen FBW7–phospho-cyclin E peptide binding, activator screen; AID 1259310; in the data active = normalized activity above about 1.9%;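 note: purified mutant Fbw7 with reduced substrate affinity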
Target sequence (Q969H0 whole entry, looked up): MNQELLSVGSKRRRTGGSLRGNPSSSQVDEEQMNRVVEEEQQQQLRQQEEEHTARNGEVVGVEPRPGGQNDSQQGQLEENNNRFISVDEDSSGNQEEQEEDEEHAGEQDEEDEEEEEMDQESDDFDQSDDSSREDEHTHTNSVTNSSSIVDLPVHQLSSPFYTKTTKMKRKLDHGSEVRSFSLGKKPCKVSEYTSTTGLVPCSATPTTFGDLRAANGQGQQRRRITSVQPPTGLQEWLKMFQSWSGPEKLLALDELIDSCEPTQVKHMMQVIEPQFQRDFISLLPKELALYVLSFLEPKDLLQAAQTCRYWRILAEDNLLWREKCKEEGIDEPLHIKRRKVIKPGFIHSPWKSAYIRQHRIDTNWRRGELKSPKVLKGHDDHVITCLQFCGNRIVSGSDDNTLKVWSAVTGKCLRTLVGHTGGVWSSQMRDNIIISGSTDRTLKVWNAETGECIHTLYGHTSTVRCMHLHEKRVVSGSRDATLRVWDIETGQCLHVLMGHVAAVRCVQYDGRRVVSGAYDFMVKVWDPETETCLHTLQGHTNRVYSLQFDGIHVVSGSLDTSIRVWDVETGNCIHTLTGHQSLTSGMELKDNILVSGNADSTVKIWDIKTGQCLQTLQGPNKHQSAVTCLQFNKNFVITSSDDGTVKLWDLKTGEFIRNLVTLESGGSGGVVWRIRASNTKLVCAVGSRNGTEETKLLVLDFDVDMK
MITF inh = blocks human microphthalmia-associated transcription factor. AlphaScreen MITF homodimerization, bead proximity signal. inhibition, % at 2.6 µM. actives 0.91% (n = 650,000); in the data active = inhibition above about 50%
GPR151 activ = activates the human receptor GPR151 | PathHunter beta-arrestin GPR151 cells, luminescence | Q8TDV0 | actives 1% (n = 650,000) | activation, % at 11.2 µM; in the data active = activation above about 4.9%
TEAD-YAP block = TEAD-YAP interaction inhibition. HEK-TIYL cells, TEAD-Gal4/YAP UAS-luciferase luminescence. inhibition, % at 9.12 µM. actives 1.4% (n = 640,000); in the data active = inhibition above about 32%
MITF inh conf = human MITF inhibition, confirmation; AlphaScreen MITF homodimerization, biotin/His-MITF beads; shares compounds with MITF inh; actives 16% (n = 4,700); inhibition, % at 2.6 µM;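 active = inhibition above a cutoff derived from the DMSO control wells, cut at about 28% in these data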;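 note: inhibitors lower the bead chemiluminescence by keeping MITF from dimerizing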
AlphaScreen intf2 = AlphaScreen optical interference, counter-screen. shares compounds with MITF inh. LysRS AlphaScreen counterscreen, signal interference, triplicate. inhibition, % at 2.6 µM. actives 7.6% (n = 4,700);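 active = inhibition above a cutoff derived from the DMSO control wells, cut at about 30% in these data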
Each line names hits and unclear results; the compound was inactive in the other large screens (follow-up assays come after a bar, where shown). The list is not random: actives were taken first. Their share in the collection is about 3.4%.

COc1ccc(CN(CCCN(C)C)CCCN(C)C)cc1OC	none
CN(C)C(CNCC(=O)NC1CCCc2ccccc21)c1ccccc1 (stereo not drawn)	MITF inh 76 | MITF inh conf inactive | AlphaScreen intf2 56
CC1CCN(CC(=O)N(C)C2(c3ccccc3Cl)CCCCC2=O)CC1 (stereo not drawn)	MITF inh 90 | MITF inh conf inactive | AlphaScreen intf2 inactive
OCCNc1nc(Nc2ccncn2)nc2c1ncn2-c1ccccc1	none
CCNC(=O)/C(=C\c1ccc(F)cc1)NC(=O)c1ccccc1	none
COc1ccc(CN2CCc3cc(OC)c(OC)cc3C2)cc1	none
O=[N+]([O-])c1ccccc1CN1CCN(CC2CC3C=CC2C3)CC1 (stereo not drawn)	MITF inh 67 | MITF inh conf inactive | AlphaScreen intf2 inactive
CC(C)(C)c1nnc(Nc2ccccc2Cl)[nH]c1=O	none
COc1ccc2nc(N3CCCC3)sc2c1	none
O=C(CCC(=O)N/N=C/c1cccc([N+](=O)[O-])c1)N/N=C/c1cccc([N+](=O)[O-])c1	none
O=C(/C=C/c1ccc(F)cc1)Nc1ccc([N+](=O)[O-])cc1Br	none
COc1ccc(C(N)c2nccn2C)cc1OC (stereo not drawn)	MITF inh 64 | MITF inh conf inactive | AlphaScreen intf2 61
COc1ccc(CCNCCN2CCOCC2)cc1	MITF inh 84 | MITF inh conf inactive | AlphaScreen intf2 inactive
O=[N+]([O-])c1ccc(CN2CCN(CC3CC4C=CC3C4)CC2)cc1 (stereo not drawn)	MITF inh 63 | MITF inh conf inactive | AlphaScreen intf2 inactive
Cc1ccc2c(Cl)c(C(=O)NCc3ccncc3)sc2c1	MITF inh 69.7 | MITF inh conf inactive | AlphaScreen intf2 inactive
COc1cccc(NC(=S)N(CCCN2CCC(C)CC2)Cc2cccs2)c1	MITF inh 79.1 | MITF inh conf inactive | AlphaScreen intf2 inactive
COC(=O)C1Sc2[nH]c(=O)sc2C(c2ccc(OC)cc2)C1C(=O)OC (stereo not drawn)	MITF inh 52 | MITF inh conf inactive | AlphaScreen intf2 inactive
CCN(CC)C(=O)C1CCCN(c2nc(Nc3ccc(NC(C)=O)cc3)c3ncn(Cc4ccc(C(F)(F)F)cc4)c3n2)C1 (stereo not drawn)	none
CC(Oc1ccc(Br)cc1)C(=O)O/N=C(\N)c1ccc([N+](=O)[O-])cc1 (stereo not drawn)	none
CC(C)(C)c1ccc(CSc2nc3ccsc3c(=O)n2CCCC(=O)NCCc2ccccc2)cc1	none
O=C(Nc1ccc(F)cc1)C1CCN(c2ccc(Br)cc2)C1=O (stereo not drawn)	none
Cc1cccc(CN(C)CCc2ccccn2)c1	MITF inh 69 | MITF inh conf inactive | AlphaScreen intf2 inactive
O=C(O)CCN1C(=O)CSC1=S	none
CCOC(=O)N1CCN(C(=O)CN2CCC(Cn3cnc4ccccc43)CC2)CC1	MITF inh 76 | MITF inh conf inactive | AlphaScreen intf2 inactive
O=C(N/N=C/c1cc(Br)cc([N+](=O)[O-])c1O)c1cccc2ccccc12	none
CC(=O)c1cccc(NC(=O)c2cnn3ccccc23)c1	none
COc1cccc(CN2CCN(C(=O)c3cccc(OC)c3OC)CC2)c1	MITF inh 54 | MITF inh conf inactive | AlphaScreen intf2 inactive
Cc1ccc(-c2cnc3ccc(NC4CCC(O)CC4)nn23)cc1C (stereo not drawn)	none
CC(NCc1cccnc1)C(=O)Nc1ccccc1 (stereo not drawn)	MITF inh 75 | MITF inh conf inactive | AlphaScreen intf2 inactive
O=C(CN1CCN(Cc2nc(-c3ccco3)cs2)CC1)NCCc1ccccc1	MITF inh 76 | MITF inh conf inactive | AlphaScreen intf2 inactive
c1ccc(C(CN2CCOCC2)c2ccccc2)cc1	MITF inh 57 | MITF inh conf inactive | AlphaScreen intf2 inactive
CC(=O)N1c2ccc(S(=O)(=O)N3CCCC3C(=O)Nc3cccc(C)n3)cc2CC1C (stereo not drawn)	none
Cc1ccccc1C(=O)NC(=S)N1CCCC1	none
O=C(Cn1nc(-c2ccc3c(c2)OCCO3)ccc1=O)Nc1ccccc1-c1ccccc1	MITF inh 72 | MITF inh conf inactive | AlphaScreen intf2 inactive
O=C(c1ccncc1)N1CCN(Cc2ccco2)CC1	MITF inh 76 | MITF inh conf inactive | AlphaScreen intf2 inactive
CCOc1ccccc1N1CCN(C(=O)C2CCNCC2)CC1	MITF inh 58 | MITF inh conf inactive | AlphaScreen intf2 inactive
COc1ccc(NC(=O)CNCCN2CCOCC2)cc1	MITF inh 93 | MITF inh conf inactive | AlphaScreen intf2 inactive
CC(=O)Nc1ccc(S(=O)(=O)Nc2c(C)nn(C)c2C)cc1	none
Cc1ccc(S(=O)(=O)Nc2cccc(-c3csc(C)n3)c2)cc1	none
Cc1cc(C(=O)N2CCC(c3nc4ccccc4s3)CC2)nn1C	none
COc1cc(/C=C2/N=C(c3ccc(-c4ccccc4)cc3)OC2=O)cc(OC)c1OC	none
CC1CC(C)(C)Cc2c1sc(NC(=O)c1ccco1)c2C#N (stereo not drawn)	MITF inh 84.3 | MITF inh conf inactive | AlphaScreen intf2 inactive
O=C1NC(=S)N(c2ccc(Cl)cc2)C(=O)/C1=C\c1ccoc1	none
O=C(CCCc1ccccc1)Nc1cccc(N2CCC(NC3CCOCC3)CC2)c1	none
Cc1ccc(S(=O)(=O)N2CCN(CC3CC4C=CC3C4)CC2)cc1 (stereo not drawn)	MITF inh 68 | MITF inh conf inactive | AlphaScreen intf2 inactive
Cc1ccc(C)c(NC(=O)CNCC(C)(C)CN(C)C)c1	MITF inh 74 | MITF inh conf inactive | AlphaScreen intf2 inactive
COc1ccc(NC(=O)c2ccc(S(=O)(=O)N3CCc4ccccc43)cc2)c2ccccc12	TEAD-YAP block 60.2
COc1ccc(OC)c(CN2CCN(CC3CC=CCC3)CC2)c1 (stereo not drawn)	MITF inh 54 | MITF inh conf inactive | AlphaScreen intf2 inactive
CCCC1=NN2C(=N)/C(=C/c3cc(OC)c(OC)c(OC)c3)C(=O)N=C2S1	none
COc1ccc(C2=CC3=CC(=O)C(C)(O)C(=O)C3=CO2)cc1 (stereo not drawn)	none (no result: TEAD-YAP block)
Cc1csc(SCC(=O)c2cc(C)n(Cc3cccs3)c2C)n1	TEAD-YAP block 59
COc1ccc(CN2CCN(Cc3ccc(Cl)cc3)CC2)c2ccccc12	MITF inh 82.5 | MITF inh conf inactive | AlphaScreen intf2 inactive
COc1cccc2cc(-c3csc(Nc4cccc(F)c4)n3)c(=O)oc12	MITF inh 54.9 | MITF inh conf inactive | AlphaScreen intf2 inactive
O=C1c2ccccc2C(=O)N1c1ncc(Cc2ccc(Cl)cc2)s1	MITF inh 59 | MITF inh conf inactive | AlphaScreen intf2 inactive
COC(=O)C1=C(C)n2nnnc2NC1c1cc2ccccc2o1 (stereo not drawn)	MITF inh 77 | MITF inh conf inactive | AlphaScreen intf2 inactive
CN(CCc1ccccn1)Cc1cccc(Cl)c1	MITF inh 51 | MITF inh conf inactive | AlphaScreen intf2 inactive
O=C(Nc1nc(-c2ccncc2)cs1)c1ccc(Oc2ccc(C(=O)Nc3nc(-c4ccncc4)cs3)cc2)cc1	none
